This passage reports INHIBITION results from ChEMBL document CHEMBL4513216, “Probing the Open Global Health Chemical Diversity Library for Multistage-Active Starting Points for Next-Generation Antimalarials” (ACS Infect Dis, 2020).

About 8,600 (12%) of roughly 69,000 compounds showed an effect of 50% or more. Shown is part of a subset that was picked to be rich in strong results.

The subject of the test is Plasmodium berghei. In words: Screen against P. berghei liver stage (PbLuc), transformed with Luciferase, at 10uM. The class given is functional, HepG2. Particulars: tested at 10 uM.
Turning to `COc1ccc(OC2CCN(C(=O)c3cnc(C)s3)CC2)cc1`, the INHIBITION stood at 30.8%.
Turning to `Fc1ccccc1CN1CCCN(c2ncnc3[nH]ccc23)CC1`, the INHIBITION was found to be 26.9%.
`O=S(=O)(c1cccs1)N1CC[C@H]2[C@H]1CCN2c1ncccn1`: the INHIBITION came out at -27%.
In the case of `Cc1cnc(N2CCOC3(CCCN(c4ncccn4)C3)C2)nc1` (configuration not stated), the INHIBITION is recorded as 0.804%.
For `Cc1ccc(NC2CCN(C(=O)c3cc(C)sc3C)CC2)nn1` the value was 9.14%; for `CCOCC1CN(CCN2CCCCC2)Cc2cnn(C)c21` (configuration not stated), 36.9%; for `Cc1cc(N2CCC3(CC2)C(C(=O)O)CC(=O)N3C)nc2ccccc12` (configuration not stated), 9.56%.
For `Cc1cc(C)c(-n2cccn2)c(CN2CCOCC(CN(C)C)C2)c1` (configuration not stated) the value was 36.5%.
As to `Cc1nc(C(C)C)sc1C(=O)NS(=O)(=O)c1ccc(C#N)cc1`, the INHIBITION stood at 39.5%.
For `Cc1nnsc1C(=O)NCc1nn(C)c2c1COCC2`, the INHIBITION worked out at -2.09%.
Take `CC(C)(C)c1n[nH]cc1CN1CCc2nc3ccsc3c(=O)n2CC1`: the INHIBITION was 50.6%.
With `Cc1ccc(NC2CCN(C(=O)c3ccc(F)c(C)c3)CC2)nn1`, the INHIBITION came to 47.1%.
The same measure for `O=C(NCCNc1ncccn1)C1CCN(C(=O)N2CCCC2)CC1`: -33.9%; for `O=C(c1cccc(Cl)c1)N1CCCC2(CCCNC2)C1` (configuration not stated): 0.164%; for `CC(C)C(=O)N1CCC2(CCN2CC2CC2)C1` (configuration not stated): 8.85%.
As for `CC(C)n1cnnc1CN(C)C(=O)c1cnn2ccccc12`, the INHIBITION is recorded as 38.2%.
`C[C@@H]1CN(Cc2cc(C(F)(F)F)ccc2F)CC[C@@]1(O)C1CC1`: the INHIBITION is given as -45%.
With `C=c1occc1=C1NN=C2SC(C#N)C(N)=NN21` (configuration not stated), the INHIBITION amounted to -14.8%.
For `O=C1CC(NS(=O)(=O)NCc2ccccc2)CN1c1ccccc1Cl` (configuration not stated) the value was 55%; for `O=C(Cc1cccs1)N1CCCCC1c1ccn2ccnc2n1` (configuration not stated), 26.3%; for `CS(=O)(=O)NCc1nnc2n1CCN(Cc1ccccn1)C2`, 36.9%.
In the case of `COc1ccc2cc(CN(C)CCc3cn[nH]c3)c(=O)[nH]c2c1`, the INHIBITION is listed as 36.5%.
Regarding `Cc1ccc(C(=O)N2CCC3(CC2)CC(N2CCOCC2)C3)cc1`, the INHIBITION is 55.7%.
For `Cn1cc(-c2nc(C3CCN(S(C)(=O)=O)CC3)cc3c2ncn3C)cn1` the value was 15.7%.
For `Cc1cccc(C(=O)N2CCN(C)CC2)c1NC(=O)c1ccncc1` the value was 52.6%.
In the case of `COc1ccccc1OC1(C(=O)O)CCN(c2nc(C)cnc2C)CC1`, the INHIBITION was 56.5%.
For `COC(=O)NCC(=O)N(C)Cc1csc(-c2cccs2)n1` the value was 49.2%; for `Cn1cc(CN2CCOC3(CCCN(C(=O)c4ccco4)C3)C2)cn1` (configuration not stated), 8.47%.
Turning to `CCOc1ccc(C(=O)Nc2c(C)nc3ccc(Cl)cn3c2=O)cc1`, the INHIBITION is 51.6%.
Turning to `CCOCCCNC(=O)CN(c1ccc(F)c(F)c1)S(C)(=O)=O`, the INHIBITION stood at 43.3%.
Take `Cc1ncc2c(n1)CN(C(C(N)=O)c1ccc(F)cc1)CC2` (configuration not stated): the INHIBITION is given as 58.5%.
On to `Cc1nc(C)c(C(C)NCc2c(C(C)C)nn(C)c2N(C)C)s1` (configuration not stated), for which the INHIBITION is listed as 1.2%.
Regarding `c1ccc(Cn2cccn2)c(CNCc2cnc(N3CCCC3)nc2)c1`, the INHIBITION worked out at 22.6%.
In the case of `CC(C)COc1cncc(NCCc2nnc3ccccn23)n1`, the INHIBITION amounted to 55.4%.
Turning to `Cn1cnc2ccc(NC(=O)CC3CCN(C4CCCCC4)CC3)cc21`, the INHIBITION stood at 12.17%.
Regarding `Cc1occc1C(=O)N1CCCn2cnc(CN3CCCC3=O)c2C1`, the INHIBITION came out at 34.2%.
`COc1ccccc1Cc1cncc(N2CC(C(=O)O)C2)n1`: the INHIBITION worked out at 10%.
Regarding `CCc1noc(C(C)N2CCN(c3ccc(C#N)cc3F)CC2)n1` (configuration not stated), the INHIBITION amounted to -17.4%.
As for `Cc1cnn(CCNCC(O)COc2c(Cl)cccc2Cl)c1` (configuration not stated), the INHIBITION is reported as -32%.
For the compound `CC1N(c2cnn(C)c2)C(=O)COC12CCN(CC1CC1)CC2` (configuration not stated), the INHIBITION is -5.25%.
Take `CCNc1ncc(CN2CCOC(Cc3cccc(OC)c3)C2)cn1` (configuration not stated): the INHIBITION worked out at 15.2%.
Take `CCC1=N[C@@]2(CC[C@@H]3CN(Cc4ccc(F)cc4)C[C@@H]32)C(=O)N1C`: the INHIBITION was 62%.
The same measure for `CNc1cc(C)nc(C2CN(Cc3ccc(Cl)cn3)CCO2)c1` (configuration not stated): -35.8%.
For `O=C(C1CCOC1)N1CCN(CC2CC2)c2ccccc21` (configuration not stated) the value was 42.8%; for `O=C(NC[C@H]1OC[C@@H](NC2CCC2)[C@@H]1O)c1cccs1`, 18.4%.
For `CCc1noc(C(C)N(C)CC(=O)Nc2c(C)cccc2C)n1` (configuration not stated), the INHIBITION is given as -8.69%.
As to `O=C([C@@H]1COC[C@H]2CN(C3CCCC3)C[C@H]21)N1CCCCO1`, the INHIBITION stood at 40.5%.
Regarding `Cc1ccccc1C(N)c1ccncc1` (configuration not stated), the INHIBITION is -1.38%.
For `CC(Cn1cccn1)NCC(=O)NC1CCOCC1` (configuration not stated) the value was 5.2%.
With `Cc1ccccc1OCCC(=O)OC(C)C(=O)Nc1sccc1C(N)=O` (configuration not stated), the INHIBITION is 45.1%.
As to `Cn1ccnc1CN1CCN(Cc2noc(C3CC3)n2)CC1`, the INHIBITION is -15.5%.
For `O=C1NC2(CCCCC2)c2nnnn2-c2ccc(Br)cc21` the value was 42.4%; for `COCCn1ccnc1-c1cc(CN2CCCCC2)cs1`, 8.51%.
As for `O=C(c1cnc[nH]1)N1CCC(Oc2cccnc2)CC1`, the INHIBITION stood at 55.9%.
With `c1cncc(CN2CC[C@@H]3[C@@H]2CCN3Cc2ccc3c(c2)OCO3)c1`, the INHIBITION worked out at -8.51%.
The same measure for `c1cncc(Cc2nnc3n2CCN(CC2CCCNC2)CC3)c1` (configuration not stated): 16.3%.
Regarding `O=C(Cn1nc(Br)nc1Br)N1CCOCC1`, the INHIBITION amounted to 15.5%.
Take `O=C(NCC1CCC(c2ccnc3ncnn23)CC1)c1ccccn1` (configuration not stated): the INHIBITION was -24.4%.
The same measure for `CO[C@@H]1CCN(S(=O)(=O)c2cccnc2)[C@@H]2CN(CC3CC3)C[C@@H]21`: 53.2%.
Consider `Nc1nnc(Cn2nnc(-c3ccccc3F)n2)s1`, for which the INHIBITION turned out to be 61.8%.
`CCOC1CCCN(C(=O)c2cnc3c(cnn3C3CCCC3)c2)C1` (configuration not stated): the INHIBITION came to 24%.
Consider `COCCN1C[C@@H]2OCCN(c3ccnc(N(C)C)n3)[C@@H]2C1`, for which the INHIBITION is -16.9%.
As to `CN(C)c1ccc(CN2C[C@@H]3CC[C@H]2CN(C2CCOCC2)C3)cn1`, the INHIBITION is 53.5%.
Regarding `CCC(CC)CN1CCC2(CCCN(c3ncccn3)C2)C1` (configuration not stated), the INHIBITION was determined as 62.5%.
On to `Cc1nn(C)c(C)c1S(=O)(=O)N1CC[C@@H]2O[C@@H](C)C[C@H]2C1`, for which the INHIBITION is on record as 7.5%.
With `Cn1ccc2cc(CC3COCCN(C(=O)c4ccccn4)C3)ccc21` (configuration not stated), the INHIBITION is recorded as 20.055%.
`CN(Cc1ccncc1)Cc1nccn1Cc1ccccc1`: the INHIBITION amounted to -46.4%.
As to `c1ccn(Cc2noc3c2CN(Cc2ccsc2)CC3)c1`, the INHIBITION was found to be 49.1%.
For the compound `Cn1nccc1C(=O)N1CCC(c2ncc(Cl)cc2S(C)(=O)=O)CC1`, the INHIBITION is 30.4%.
Regarding `Cc1cc(C)c2c(OCC(=O)NC(C)C)nn(C)c2n1`, the INHIBITION was 37.1%.
With `Cc1cc(C(=O)N2CCn3cc(CN4CCN(C)CC4)nc3C2)no1`, the INHIBITION came to 32.2%.
On to `CCC(CN1CCCC1)n1cncc1-c1cnn(-c2ccccc2)c1` (configuration not stated), for which the INHIBITION is 33.95%.
